Results from PubChem BioAssay.

Target: PEG-3 (UniProt Q6IN02)
Experiment: inhibition of PEG-3 promoter-driven reporter – cell-based, HeLa, luciferase, CREF/GAPDH counter-screen panel, dose response (AID 624167)
Details: CREF/GAPDH counter-screens; HeLa PEG-Prom luciferase reporter, overnight, run 1, dose range 1, at 100 µM (top of the series) unless noted

Chain of PEG-3 (Q6IN02 whole entry, looked up): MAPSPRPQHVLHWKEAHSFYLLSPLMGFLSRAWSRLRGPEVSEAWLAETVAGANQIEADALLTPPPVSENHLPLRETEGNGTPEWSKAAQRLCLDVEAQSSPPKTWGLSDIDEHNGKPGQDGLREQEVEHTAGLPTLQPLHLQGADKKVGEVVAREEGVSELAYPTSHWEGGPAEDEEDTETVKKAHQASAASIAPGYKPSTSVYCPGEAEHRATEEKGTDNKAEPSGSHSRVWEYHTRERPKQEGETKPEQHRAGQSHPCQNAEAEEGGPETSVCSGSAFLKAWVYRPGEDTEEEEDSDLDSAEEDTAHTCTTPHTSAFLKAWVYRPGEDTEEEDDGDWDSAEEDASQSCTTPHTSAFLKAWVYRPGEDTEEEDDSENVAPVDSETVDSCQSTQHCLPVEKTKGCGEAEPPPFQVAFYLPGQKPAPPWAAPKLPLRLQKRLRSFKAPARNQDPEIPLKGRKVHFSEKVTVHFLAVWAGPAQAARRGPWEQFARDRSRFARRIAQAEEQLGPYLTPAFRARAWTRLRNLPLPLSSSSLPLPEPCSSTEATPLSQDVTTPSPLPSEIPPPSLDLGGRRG

SMILES	inhibition [%]
COc1cc(OC)c2cc(C(=O)N/N=C/c3ccccc3O)[nH]c2c1	95.8
CS(=O)(=O)c1ccc(-c2sc3ccccc3c2C#CCCO)cc1	96
Nc1ccc(-c2nc3ccc(C(=O)O)cc3s2)cc1	98.2
COc1ccc(S(=O)(=O)/N=C2\C=C(Nc3ccc(O)cc3)C(=O)c3ccccc32)cc1	96.4

Target: PEG-3 (UniProt Q6IN02)
Experiment: as above
Details: CREF/GAPDH counter-screens; HeLa PEG-Prom luciferase reporter, overnight, run 2, dose range 1, at 100 µM (top of the series) unless noted

SMILES	inhibition [%]
COc1ccc(/C=C2\SC(=S)N(CCCC(=O)NNC(=O)c3ccccc3O)C2=O)cc1	81.1
Cc1ccc(/C=C2\SC(=S)N(CCCC(=O)NNC(=O)c3ccccc3O)C2=O)cc1	73.5
O=C(Nc1ncc([N+](=O)[O-])s1)c1ccc2c(c1)OCO2	89.6
CN(C(=O)COC(=O)/C=C/c1cccc([N+](=O)[O-])c1)C1CCS(=O)(=O)C1 (centres undefined)	44.7
c1ccc(-c2nc(-c3ccccn3)no2)cc1	91.1
Cc1cc(S(=O)(=O)c2ccc(Cl)cc2)nc(S(=O)(=O)c2ccc(Cl)cc2)c1C#N	101
O=C(c1ccco1)N1CCN(C(c2ccccc2Cl)c2nnnn2Cc2cccs2)CC1 (centres undefined)	44.9
CC1=NOC(=O)/C1=C\c1ccc(-c2ccccc2Br)o1	98.5
Cc1nc(C)c(C(=O)N/N=C/c2cc(Br)ccc2O)s1	101
COc1ccc(-n2c(O)c(/C=N/Nc3nc(C)cc(C)n3)c3ccccc3c2=O)cc1OC	63.9
CC(C)CC1C(=O)N(Cc2cn(Cc3ccco3)nn2)CCS(=O)(=O)N1Cc1ccc(-c2ccc(F)cc2)cc1 (centres undefined)	30.4
CCCCCCCn1c(=N)n(CC(=O)c2ccco2)c2ccccc21	100
Cc1nc(-c2ccc(NC(=O)c3ccco3)cc2)cs1	99.3
CC1CCN(c2ccc(-c3cccs3)nn2)CC1	97.2
O=C(O)c1cccc(COc2ccccc2Cl)c1	87.5
CC(=O)c1ccc(-c2cnc3c(NC=O)cc(-c4ccccc4Oc4ccccc4)cn23)cc1	56.6
O=C(Nc1nc2ccccc2[nH]1)c1ccccc1F	98.3
CN[C@H]1C[C@H]2c3[nH]c4ccc(-c5ccc(OC)cc5)cc4c3CCN2C(=O)[C@H]1[C@H](C)O	98.8
COc1ccc2c(c1)sc1nc(-c3ccccc3)cn12	97.3
COC1CC(C)C(OC)c2cc(O)cc(c2O)NC(=O)C(C)=CC=CC(C)C(OC(N)=O)C(C)=CC(C)C1OC (centres undefined)	100

SMILES	inhibition [%]
CCc1ccc(/C=C2\SC(=S)N(CCCC(=O)NC3=NCCS3)C2=O)cc1	77.5
CC(=O)c1sc2c(c1OC(=O)c1ccc(Cl)cc1Cl)c(=O)n(-c1ccccc1)c(=S)n2-c1ccccc1	96.3
CCN(CC)S(=O)(=O)c1cccc(C(=O)N/N=C(\C)c2ccc(O)cc2O)c1	69.6
O=C(COc1ccc2c(c1)CCC2)Nc1ccccn1	94.2
O=C(NCCc1ccccc1)c1ccc2c(c1)OCO2	97.8
N=c1n(CCN2CCCCC2)c2ccccc2n1CC(O)c1ccc(Cl)c(Cl)c1 (centres undefined)	98.6
CCOc1ccc(OCc2cccc(C(=O)O)c2)cc1	91.5
CN(C)c1ccc(/C=C/c2ccc3c4ccccc4ccc3[n+]2-c2ccccc2)cc1	98.8
O=C(COc1ccc(Cl)cc1Cl)Nc1ccccn1	98.4
Cc1ccc(C(=O)CN2C(=O)c3ccccc3S2(=O)=O)cc1	92.4
CCCS(=O)(=O)c1cnc(C2COc3ccccc3O2)nc1N (centres undefined)	94.6
NS(=O)(=O)c1ccc(CCNc2nn3c(-c4ccc(F)c(Cl)c4)cnc3s2)cc1	74.3
CN(C)CC1CCC/C(=C\c2ccc(OC(=O)c3ccc(Cl)cc3)cc2)C1=O (centres undefined)	99
CN(C)S(=O)(=O)c1ccc(-c2csc(N/N=C/c3ccc(O)cc3)n2)cc1	101
Brc1ccc(N=Nc2ccc3ccccc3n2)cc1	94.5
CC(=O)NC(c1ccc(Cl)cc1Cl)c1ccc2cccnc2c1O (centres undefined)	96.7
COc1cc(OC)c2cc(C(=O)N/N=C/c3ccccc3O)[nH]c2c1	95.1
CS(=O)(=O)c1ccc(-c2sc3ccccc3c2C#CCCO)cc1	97.9
Nc1ccc(-c2nc3ccc(C(=O)O)cc3s2)cc1	98.9
COc1ccc(S(=O)(=O)/N=C2\C=C(Nc3ccc(O)cc3)C(=O)c3ccccc32)cc1	99.7

System: Rat fibroblasts (CREF)
Experiment: as above
Details: CREF/GAPDH counter-screens; run 1, dose range 1, at 100 µM (top of the series)

SMILES	inhibition [%]
COc1ccc(/C=C2\SC(=S)N(CCCC(=O)NNC(=O)c3ccccc3O)C2=O)cc1	23.4
Cc1ccc(/C=C2\SC(=S)N(CCCC(=O)NNC(=O)c3ccccc3O)C2=O)cc1	10.1
O=C(Nc1ncc([N+](=O)[O-])s1)c1ccc2c(c1)OCO2	91.5
CN(C(=O)COC(=O)/C=C/c1cccc([N+](=O)[O-])c1)C1CCS(=O)(=O)C1 (centres undefined)	6.76
c1ccc(-c2nc(-c3ccccn3)no2)cc1	98
Cc1cc(S(=O)(=O)c2ccc(Cl)cc2)nc(S(=O)(=O)c2ccc(Cl)cc2)c1C#N	98.2
O=C(c1ccco1)N1CCN(C(c2ccccc2Cl)c2nnnn2Cc2cccs2)CC1 (centres undefined)	-23.5
CC1=NOC(=O)/C1=C\c1ccc(-c2ccccc2Br)o1	94.2
Cc1nc(C)c(C(=O)N/N=C/c2cc(Br)ccc2O)s1	52.7
COc1ccc(-n2c(O)c(/C=N/Nc3nc(C)cc(C)n3)c3ccccc3c2=O)cc1OC	80.4
CC(C)CC1C(=O)N(Cc2cn(Cc3ccco3)nn2)CCS(=O)(=O)N1Cc1ccc(-c2ccc(F)cc2)cc1 (centres undefined)	96.8
CCCCCCCn1c(=N)n(CC(=O)c2ccco2)c2ccccc21	95.9
Cc1nc(-c2ccc(NC(=O)c3ccco3)cc2)cs1	93.3
CC1CCN(c2ccc(-c3cccs3)nn2)CC1	96.1
O=C(O)c1cccc(COc2ccccc2Cl)c1	97
CC(=O)c1ccc(-c2cnc3c(NC=O)cc(-c4ccccc4Oc4ccccc4)cn23)cc1	-25.1
O=C(Nc1nc2ccccc2[nH]1)c1ccccc1F	98.8
CN[C@H]1C[C@H]2c3[nH]c4ccc(-c5ccc(OC)cc5)cc4c3CCN2C(=O)[C@H]1[C@H](C)O	96
COc1ccc2c(c1)sc1nc(-c3ccccc3)cn12	98.8
COC1CC(C)C(OC)c2cc(O)cc(c2O)NC(=O)C(C)=CC=CC(C)C(OC(N)=O)C(C)=CC(C)C1OC (centres undefined)	97.1

SMILES	inhibition [%]
CCc1ccc(/C=C2\SC(=S)N(CCCC(=O)NC3=NCCS3)C2=O)cc1	0.087
CC(=O)c1sc2c(c1OC(=O)c1ccc(Cl)cc1Cl)c(=O)n(-c1ccccc1)c(=S)n2-c1ccccc1	14.9
CCN(CC)S(=O)(=O)c1cccc(C(=O)N/N=C(\C)c2ccc(O)cc2O)c1	43.3
O=C(COc1ccc2c(c1)CCC2)Nc1ccccn1	97.5
O=C(NCCc1ccccc1)c1ccc2c(c1)OCO2	93.9
N=c1n(CCN2CCCCC2)c2ccccc2n1CC(O)c1ccc(Cl)c(Cl)c1 (centres undefined)	100
CCOc1ccc(OCc2cccc(C(=O)O)c2)cc1	96.6
CN(C)c1ccc(/C=C/c2ccc3c4ccccc4ccc3[n+]2-c2ccccc2)cc1	101
O=C(COc1ccc(Cl)cc1Cl)Nc1ccccn1	101
Cc1ccc(C(=O)CN2C(=O)c3ccccc3S2(=O)=O)cc1	87.2
CCCS(=O)(=O)c1cnc(C2COc3ccccc3O2)nc1N (centres undefined)	89.5
NS(=O)(=O)c1ccc(CCNc2nn3c(-c4ccc(F)c(Cl)c4)cnc3s2)cc1	28.6
CN(C)CC1CCC/C(=C\c2ccc(OC(=O)c3ccc(Cl)cc3)cc2)C1=O (centres undefined)	51.4
CN(C)S(=O)(=O)c1ccc(-c2csc(N/N=C/c3ccc(O)cc3)n2)cc1	97.4
Brc1ccc(N=Nc2ccc3ccccc3n2)cc1	97.1
CC(=O)NC(c1ccc(Cl)cc1Cl)c1ccc2cccnc2c1O (centres undefined)	-0.0688
COc1cc(OC)c2cc(C(=O)N/N=C/c3ccccc3O)[nH]c2c1	67.5
CS(=O)(=O)c1ccc(-c2sc3ccccc3c2C#CCCO)cc1	95.2
Nc1ccc(-c2nc3ccc(C(=O)O)cc3s2)cc1	89.1
COc1ccc(S(=O)(=O)/N=C2\C=C(Nc3ccc(O)cc3)C(=O)c3ccccc32)cc1	101
